From PubChem BioAssay (NCI)
The panel holds about 83,000 compounds, 20% with a hit somewhere; the sample as a whole holds those more often.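 Cells were grown in 96-well plates and exposed to the test compound at a single concentration for 48 hours; results are reported as percent growth, with values below 10 considered active.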 Active and inactive are the calls of the source.

Legend:
Assay in all cases: NCI-60 one-dose screen, 48 h (100 = growth as untreated, 0 = no growth, -100 = all killed)
Settings in all cases: 10 µM unless noted
HCT-15 colon = test system: HCT-15 colon
HT29 colon = test system: HT29 colon
SNB-75 CNS = test system: SNB-75 CNS
SNB-19 CNS = test system: SNB-19 CNS
PC-3 prostate = test system: PC-3 prostate
SK-MEL-5 melanoma = test system: SK-MEL-5 melanoma
UACC-62 melanoma = test system: UACC-62 melanoma
LOX IMVI melanoma = test system: LOX IMVI melanoma
SK-MEL-28 melanoma = test system: SK-MEL-28 melanoma
U251 CNS = test system: U251 CNS

Structure (SMILES) | growth (HCT-15 colon) | growth (HT29 colon) | growth (SNB-75 CNS) | growth (SNB-19 CNS) | growth (PC-3 prostate) | growth (SK-MEL-5 melanoma) | growth (UACC-62 melanoma) | growth (LOX IMVI melanoma) | growth (SK-MEL-28 melanoma) | growth (U251 CNS)
Nc1n[nH]c2ccc([C@@H]3Nc4cc5[nH]ncc5cc4[C@H]4C5CCC(C5)[C@@H]34)cc12 (stereo partly drawn) | 13.7% (inactive) | 6.61% (active) | -9.87% (active) | 20.4% (inactive) | 25.1% (inactive) | 9.55% (active) | 33.8% (inactive) | 25.4% (inactive) | 60.1% (inactive) | 
COc1cc(-c2nc3occn3c2-c2ccnc(NCCCNS(=O)(=O)c3ccccc3)n2)ccc1F | 37.5% (inactive) | 16.7% (inactive) | 102% (inactive) | 78.2% (inactive) | 22.2% (inactive) | -22.4% (active) | 4.35% (active) | 31.5% (inactive) | 38% (inactive) | 
C/C(C=O)=C\c1ccc2c(c1)OCO2 | 108% (inactive) | 110% (inactive) | 102% (inactive) | 111% (inactive) | 104% (inactive) | 105% (inactive) | 105% (inactive) | 96.7% (inactive) | 124% (inactive) | 
COCC[C@H]1CCC/C=C/[C@@H]2C[C@H](O)C[C@H]2[C@H](O)/C=C/C(=O)O1 | 9.76% (active) | -13.8% (active) | 33.9% (inactive) | 30.2% (inactive) | 20.5% (inactive) | -92% (active) | 21.7% (inactive) | -62.3% (active) | 0.149% (active) | 
CC(C)c1ccc(-n2c(=S)[nH]c3sc4c(c3c2=O)CCC(=O)C4)cc1 | 45.9% (inactive) | 109% (inactive) | 41.6% (inactive) | 26.4% (inactive) | 7.63% (active) | 27.9% (inactive) |  |  | 75.7% (inactive) | 11.8% (inactive)
Cc1ccc(-c2cc(C(=O)N3N=C(c4ccc(N)cc4)CC3c3ccc(Cl)cc3)c3ccccc3n2)cc1 (stereo not drawn) | 30.2% (inactive) | -1.84% (active) | -4.36% (active) | 42.1% (inactive) | 15.4% (inactive) | 12.4% (inactive) | 39.2% (inactive) | 37.2% (inactive) | 72.6% (inactive) | 
c1ccc(CNc2ccc3nc(CCC4CCCCC4)[nH]c3c2)cc1 | 26.8% (inactive) | 13.8% (inactive) | 84.9% (inactive) | 80.4% (inactive) | 62.5% (inactive) | 43.2% (inactive) | 59.6% (inactive) | 79.4% (inactive) | 80% (inactive) | 
CO[C@H](C(=O)[C@@H](O)[C@@H](C)O)[C@@H]1Cc2cc3cc(O[C@H]4C[C@@H](O[C@H]5C[C@@H](O)[C@H](O)C(C)O5)[C@H](O)C(C)O4)c(C)c(O)c3c(O)c2C(=O)[C@H]1O[C@H]1C[C@@H](O[C@H]2C[C@@H](O[C@H]3C[C@@H](OC)[C@H](O)C(C)O3)[C@@H](O)C(C)O2)C(O)(O)C(C)O1 (stereo partly drawn) | 34.2% (inactive) | -0.578% (active) | -41.6% (active) | 11.8% (inactive) | 19.4% (inactive) | -51.5% (active) |  |  | -15.5% (active) | 9.8% (active)
O=C(CCC(=O)c1nc2ncccc2[nH]1)NN1C(=O)CSC1c1ccc(Cl)cc1 (stereo not drawn) | 102% (inactive) | 95.5% (inactive) | 84.7% (inactive) | 94.2% (inactive) | 94.3% (inactive) | 104% (inactive) | 90.3% (inactive) | 91.4% (inactive) | 109% (inactive) | 
O=C(O)c1cn(C2CC2)c2cc(N3CCN(C(=O)N/N=C/c4ccccc4)CC3)c(F)cc2c1=O | 98.4% (inactive) | 96.9% (inactive) | 98.9% (inactive) | 94.7% (inactive) | 96% (inactive) | 94.9% (inactive) | 95.3% (inactive) | 80.7% (inactive) | 108% (inactive) | 
CCCCSCC(=O)c1ccccc1 | 104% (inactive) | 92.2% (inactive) | 82.3% (inactive) | 98.1% (inactive) | 81.5% (inactive) | 102% (inactive) | 102% (inactive) | 101% (inactive) | 108% (inactive) | 
CCC/C(=N\NC(N)=O)C(OC)OC | 105% (inactive) | 97.8% (inactive) | 67.9% (inactive) | 102% (inactive) | 97% (inactive) | 100% (inactive) | 100% (inactive) | 84.4% (inactive) | 96.4% (inactive) | 
Cn1c(=O)c2c(c3ccccc31)OC(N)=C(C#N)C21C(=O)c2ccccc2C1=O | 96.1% (inactive) | 102% (inactive) | 76.8% (inactive) | 88.2% (inactive) | 80.8% (inactive) | 94.9% (inactive) | 89.8% (inactive) | 97.5% (inactive) | 104% (inactive) | 
CCOC(=O)c1c(NC(=O)c2ccc(C(C)(C)C)cc2)sc2cc(O)ccc12 | 70.3% (inactive) | 80.6% (inactive) | 104% (inactive) | 111% (inactive) | 105% (inactive) | 98.1% (inactive) | 101% (inactive) | 87% (inactive) | 99.1% (inactive) | 
COc1ccc(C/C(C)=C(\c2ccc(O)cc2)c2ccc(OCCN3CCCC3)cc2)cc1 | 102% (inactive) | 88.4% (inactive) | 94.2% (inactive) | 103% (inactive) | 96.8% (inactive) | 111% (inactive) | 102% (inactive) | 98.3% (inactive) | 97% (inactive) | 
COC(=O)C1=Nc2ccc(F)cc2/C1=C\c1sc(Nc2ccc(O)cc2)nc1O | 74.3% (inactive) | 106% (inactive) | 33.8% (inactive) | 45.7% (inactive) | 52.1% (inactive) | 60.3% (inactive) | 34.3% (inactive) | 64% (inactive) | 66.1% (inactive) | 
COc1ccc(-c2cc(-c3cc(OC)c(OC)c(OC)c3)c(C#N)c(=O)n2CCCCCC(=O)NO)cc1 | 71.7% (inactive) | 101% (inactive) | 70.1% (inactive) | 89.8% (inactive) | 89.4% (inactive) | 91.4% (inactive) | 93.3% (inactive) | 78.7% (inactive) | 109% (inactive) | 
COc1cc2cc(Oc3ccc(NC(=O)Nc4ccccc4)cc3)c(C)nc2cc1OCCN1CCCCC1 | 14.3% (inactive) | 17% (inactive) | 74.9% (inactive) | 91.6% (inactive) | 82.7% (inactive) | 84.7% (inactive) | 95.4% (inactive) | 78.7% (inactive) | 91.6% (inactive) | 
N#CC(C#N)N=Nc1ccc(Cl)cc1Cl | 85% (inactive) | 81.8% (inactive) | 89.3% (inactive) | 102% (inactive) | 78.7% (inactive) | 99.8% (inactive) | 69.6% (inactive) | 94.8% (inactive) | 70.3% (inactive) | 
COC(=O)Cc1nc(C#N)c(N(C)C)o1 | 99.4% (inactive) | 106% (inactive) | 78.5% (inactive) | 96.1% (inactive) | 99.4% (inactive) | 102% (inactive) | 87.6% (inactive) | 97.7% (inactive) | 104% (inactive) | 
CC1CN=C(c2cccc(-c3ccc(-c4ccccc4)o3)c2)N1 (stereo not drawn) | -57.5% (active) | -43.6% (active) | 58.7% (inactive) | 25.8% (inactive) | 11.2% (inactive) | -93.3% (active) | -62.2% (active) | -85.7% (active) | -76.3% (active) | 
NC(=O)OCCn1cc(-c2nc(-c3c[nH]c4ncccc34)cs2)c2ccccc21 | 28% (inactive) | 8.34% (active) | 10.6% (inactive) | 42.2% (inactive) | 33.2% (inactive) | 18.5% (inactive) | 32.9% (inactive) | 30.1% (inactive) | 61.7% (inactive) | 
O=C1NC(=Nc2ccc(O)cc2)S/C1=C\c1cccs1 | 20.9% (inactive) | 89.7% (inactive) | -12.7% (active) | 32.4% (inactive) | -1.89% (active) | 47.8% (inactive) | 46.1% (inactive) | 32.1% (inactive) | 75.6% (inactive) | 
N#Cc1c(Nc2ccc(F)cc2)n[nH]c1-c1cccs1 | 97.7% (inactive) | 114% (inactive) | 85.6% (inactive) | 85.6% (inactive) | 95.7% (inactive) | 97.1% (inactive) |  |  | 105% (inactive) | 
CCN(CC)c1ccc(/C=N/NC(=O)c2ccc(Nc3ccnc(C(F)(F)F)c3)cc2)c(O)c1 | 19.6% (inactive) | 0.587% (active) | 37.1% (inactive) | 15.5% (inactive) | 19.6% (inactive) | -50.6% (active) | 5.86% (active) | -25.4% (active) | 47.4% (inactive) | 
COc1cc2c(/C=C3\C(=O)Nc4ccccc43)c(C(=O)O)[nH]c2cc1C | 105% (inactive) | 89.8% (inactive) | 66.3% (inactive) | 113% (inactive) | 79.8% (inactive) | 109% (inactive) | 84.3% (inactive) | 92.7% (inactive) | 81.6% (inactive) | 
COc1ccccc1NC(=O)c1ccc(/C=C/C(=O)c2nccn2C)cc1 | -30.3% (active) | -52.6% (active) | -3.01% (active) | -84.3% (active) | -49.4% (active) | -97.1% (active) |  |  | -45.9% (active) | -74.6% (active)
